# According to PubChem BioAssay (EPA / NIEHS):
# Activity calls are given as the source filed them. How the source made its calls: active means hit-call score of the fitted dose curve at least 0.9, where 1 is the maximum; inactive means score below 0.9.
# Read-out: ATP-citrate lyase (ACLY), ACLY (gene 47)
# Assay: LTEA_HepaRG_ACLY: Life Technologies and Expression Analysis (LTEA) Assay for ATP-citrate lyase (ACLY) using HepaRG (AID 2283466)
# Details: mRNA level, 48 h; actives raise or lower the signal
# Protocol: LTEA_HepaRG is a cell based, multiplexed-readout assay that uses HepaRG, a human liver cell line, with measurements taken at 48 hours after chemical dosing on a 96-well plate.LTEA_HepaRG_ACLY is one of 102 assay component(s) measured in the LTEA HepaRG cell culture assay. It is a marker of Steatosis.Data from the assay component LTEA_HepaRG_ACLY was analyzed into 1 endpoint. This assay endpoint, LTEA_HepaRG_ACLY, was analyzed with bidirectional fitting relative to DMSO as the negative control and baseline of activity. Using a type of inducible reporter, measures of mRNA induction for gain or loss-of-signal activity can be used to understand regulation of transcription factor activity. To generalize the intended target to other relatable targets, this assay endpoint is annotated to the lyase intended target family, where the subfamily is steatosis.
# A total of 1060 chemcials from the ToxCast library were tested in eight-point concentration-response experiments. Cell culture and cytotoxicity assays were conducted at Thermo Fisher Scientific's Custom Services facility (Madison, WI). A single lot of human HepaRG cells (Thermo Fisher Scientific, Frederick, MD) was used for the cell culture experiments. 96-well format collagen type I coated plates of human HepaRG cells were prepared using established methods. Briefly, cryopreserved HepaRG cells were thawed, plated at a density of approximately 100,000 cells/well in HepaRG Thaw, Plate, and General Purpose media (HPRG770, Thermo Fisher Scientific), and incubated for 48 hours. 0.5% DMSO was selected as vehicle control to balance the requisite need of DMSO in HepaRG cultures to maintain differentiation (for example, baseline metabolism, proportions of hepatocytes vs. cholangiocytes), while enabling further hepatic receptor pathway activation (for example, PXR and CAR) in response to chemical exposure. 48 hours after plating, the culture medium was replaced with HepaRG Serum-Free Incudtion Media. Cells were exposed to each test chemical in duplicate and maintained in CO2 incubators for another 48 hours. Chemical plates were thawed to room temperature and 200x concentrations of treatment groups were prepared. 8-point conentration-reponse curves were made with the highest exposure at 100 uM, followed by half-log dilutions, all in 0.5% DMSO. Each test plate contained variouse controls, induction positive controls (1mM phenobarbital), cytotoxicity positive controls ([…] aflatoxin B1), vehicle controls (0.5% DMSO), and total lysis controls (0.5% DMSO). Cell morphology images were taken using an Essen IncuCyte FLR automated microscope, with six 96-well plates imaged in about 24 minutes. Images were captured and exported and JPEG files. Spent culture media was transfered to black-well plates for the LDH assay, and remaining media was sorted at -80 C for later use. Cells were treated with RLT buffer and frozen until shipped for gene expression analysis. Total RNA was isolated from the cell suspension in 75 uL of Buffer RLT (Qiagen, Germantown, MD 20874) by Quintiles/Expression Analysis (Durham, NC) using a custom isolation procedure. Total RNA from each plate well was transferred to a preamplification plate. Fluidigm's 96.96 Dynamic ArrayTM (Fluidigm, Amsterdam, the Netherlands) technology was used for gene expression analyses by quantitative reverse transcription polymerase chain reaction (qRT-PCR, performed by Quintiles/Expression Analysis, Durham, NC)89. Standard TaqManTM Assays (Applied Biosystems/ThermoFisher Scientific, Foster City, CA) were used to assess the expression of 93 genes selected based on their selectivity and sensitivity to important hepatic receptors known to be modulated by environmental chemicals; importance in human hepatocyte functionality; and hepatotoxicity. […]
SMILES,outcome,AC50
COC(=O)CCC(=O)OC,inactive,
NC(=Nc1ccccc1)Nc1ccccc1,inactive,
O=C1c2c(O)cccc2Cc2cccc(O)c21,inactive,
CCc1nc(N)nc(N)c1-c1ccc(Cl)cc1,,80.4 µM (active)
NCCOCCOCCN,inactive,
OCC(CO)n1cnc(-c2ccc(F)cc2)c1-c1ccnc(Oc2ccccc2)n1,inactive,
C#CC(O)C(CC)CCCC (stereo not given),inactive,
C/C=C/C=C/C(=O)O,inactive,
CC(=O)O[C@]1(C(C)=O)CC[C@H]2[C@@H]3C=C(Cl)C4=CC(=O)[C@@H]5C[C@@H]5[C@]4(C)[C@H]3CC[C@@]21C,inactive,
Oc1ccccc1O,inactive,
CCc1cc(C2=C(C(=O)O)N(c3ccccc3C(F)(F)F)S(=O)(=O)c3ccccc32)cc2c1OCO2,,65.2 µM (active)
CCCCOC(=O)CCCCC(=O)OCCCC,inactive,
CC(=O)S[C@H](C(=O)N[C@H]1Cc2ccccc2[C@H]2CCC[C@@H](C(=O)O)N2C1=O)C(C)C,inactive,
Cc1cn([C@H]2C=C[C@@H](CO)O2)c(=O)[nH]c1=O,inactive,
CC(N)=O,inactive,
O=C(O)c1cccnc1,inactive,
CCCCC(CC)COP(=O)(OCC(CC)CCCC)OCC(CC)CCCC (stereo not given),inactive,
CCN(CC)CCOc1ccc(C(=C(Cl)c2ccccc2)c2ccccc2)cc1,inactive,
CCCCCCCCCCCCCCOS(=O)(=O)O,inactive,
CC(=O)OC1CC(C)OC(C)O1 (stereo not given),inactive,

SMILES,outcome,AC50
CC(=O)OCC(COC(C)=O)OC(C)=O,inactive,
Nc1nc(Cl)nc2c1ncn2[C@H]1C[C@H](O)[C@@H](CO)O1,inactive,
O=C1CCCCC1,inactive,
CCCCC(CC)CO (stereo not given),inactive,
Nc1nc(=S)c2[nH]cnc2[nH]1,,10.2 µM (active)
NC=O,inactive,
CC(COCC(C)OC(=O)c1ccccc1)OC(=O)c1ccccc1 (stereo not given),inactive,
O=NO,inactive,
CN(C)C(=O)NC1(c2ccccc2)CCN(CCC[C@]2(c3ccc(Cl)c(Cl)c3)CCCN(C(=O)c3ccccc3)C2)CC1,inactive,
Cc1cc(SC2=C(O)C[C@@](CCc3ccc(N)cc3)(C(C)C)OC2=O)c(C(C)(C)C)cc1CO,inactive,
c1ccc2occc2c1,inactive,
Cc1cc(Cc2ccc(N)c(C)c2)ccc1N,inactive,
N[C@@H](Cc1c[nH]c2ccccc12)C(=O)O,inactive,
CSc1ccc(Oc2ccc(S(N)(=O)=O)cc2CN(C)C)cc1C,inactive,
Oc1ccc(O)cc1,inactive,
O=C(NS(=O)(=O)/C=C/c1cccs1)c1ccc(F)cc1Br,inactive,
O=C(O)CC(O)(CC(=O)O)C(=O)O,inactive,
CN(C)CCCN1c2ccccc2Sc2ccc(Cl)cc21,inactive,
CCOCCOCCO,inactive,
COc1ccc(OC(F)(F)F)cc1CN[C@H]1CCCN[C@H]1c1ccccc1,,95.6 µM (active)
